We go through 45 sequences from the supplement of paper PMC11417369.

The full ranking holds about 25,000 sequences; the median of “ln(normalized median fluorescence intensity)” is about 9.3, and the highest 2% start at about 10. For the sample, the highest values were picked, then their nearest neighbours and some sequences at random.

For this assay, the system named is PF3D7_0420300 AP2 domain 1 (GST-tagged). Description: gcPBM binding intensity (ln(normalized median fluorescence intensity)); higher = stronger DNA binding. The procedure, abridged: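 An Agilent 4 × 180k array of primer-extended double-stranded 36-bp intergenic genomic probes, with negative controls, was incubated for 1 h with GST-tagged P. falciparum DNA-binding domains expressed in E. coli. Alexa488 anti-GST antibody detected bound protein, scanned at 488 nm. Binding intensity is the highest Masliner-normalised natural-log median intensity across replicate spots of either probe orientation.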
In the case of “TAAATAAAAAGACACACACACATATTTATATTTATA [CACACA_site7135]”, the “gcPBM binding intensity (ln)” value was found to be 10.
The same measure for “TAAAATAAAACAAACACACACACACCGACACAAAAA [CACACA_site5993]”: 10.2; for “ATAAAAAAAGGACACACACACATATATATATATATA [CACACA_site5662]”: 9.93; for “AAAAAAAAATATATAAACACACATATTTATATACAC [GTGCAC_negctrl_site545]”: 9.61.
Under “TAATATATGTTATATACACACATATAAATATAAATA [CACACA_site6339]” stands 9.2.
Take “ATACATATATTAGGATGTACGTTTATTTTAGTTATT [XGTACX_site7169]”: the “gcPBM binding intensity (ln)” value worked out at 9.47.
Take “AATATTATAATATAAACACACAAAATTCAATTATAT [CACACA_site3789]”: the “gcPBM binding intensity (ln)” value is 9.69.
Under “TAAAAATATAGGTATACACACATATAAATATAAATA [CACACA_site7785]” stands 9.64.
Take “AACACAAATAAGTATTTGGATTATATTACATTTATA [CACACA_negctrl_site465]”: the “gcPBM binding intensity (ln)” value is 9.18.
In the case of “ATATAATATGTTGAATGTACTTAAAAAAATGTATCT [XGTACX_site5385]”, the “gcPBM binding intensity (ln)” value turned out to be 9.21.
Regarding “TAAATAAATTTATACACACACACACCGATATATATA [CACACA_site4622]”, the “gcPBM binding intensity (ln)” value turned out to be 10.1.
Under “AATGGAAAAATAGGCACACACACATAAATACAGATA [CACACA_site4844]” stands 10.3.
Under “ATTCATATGAAACACACACACACACCCATAAAAAAA [CACACA_site3246]” stands 10.1.
Under “TTAAAAAAAAAACACACACACATACCCATATATATA [CACACA_site5768]” stands 9.97; under “TTTTTATGAATTCTTTTGTTAATAATAATATGTTGT [TGCATGCA_negctrl_site198]”, 9.19.
For the sequence “AAGGCAAACAAACACACACACATATATACATATATA [CACACA_site2122]”, the “gcPBM binding intensity (ln)” value amounted to 9.98.
As for “AGTATAAATAAATCATAAACATATATATATATATAT [GTGCAC_negctrl_site356]”, the “gcPBM binding intensity (ln)” value amounted to 9.2.
The same measure for “ATTCACTAAAAAATTGCATGCAATAAATTTTTTTTT [TGCATGCA_site962]”: 8.91.
Turning to “TATATATATATAAACGCATGTAATTTATACACACAT [TGCATGCA_site946]”, the “gcPBM binding intensity (ln)” value is 9.41.
“AACACCCACAGACACACACACAAAAATGATTAAAAA [CACACA_site2433]”: the “gcPBM binding intensity (ln)” value was determined as 9.83.
On to “AATAATGAATACACATGTACAAAAATTTTTCTTACT [XGTACX_site1962]”, for which the “gcPBM binding intensity (ln)” value was found to be 9.41.
In the case of “GTTTGGTGGTGTTTTGGTACGTACGGGGGGGTATGT [XGTACX_site1983]”, the “gcPBM binding intensity (ln)” value amounted to 10.9.
Turning to “AAAAAAAAAAAACACACACACACAAATACATACACA [CACACA_site706]”, the “gcPBM binding intensity (ln)” value was determined as 10.2.
Under “CACAGACACGGACACACACACATATATATATATATA [CACACA_site5248]” stands 9.86.
The same measure for “AAAAAAAAAAAACACACACACACAAATATATAAAAA [CACACA_site1171]”: 10.1.
Regarding “AAAAAAAAAAAACACACACACAAAAAAAAATATATA [CACACA_site1105]”, the “gcPBM binding intensity (ln)” value turned out to be 10.1.
The same measure for “TTTTTTTATAAAAATGAACACACACCGATATATATA [CACACA_site9161]”: 9.63.
The same measure for “ATCAAAAGAAAACACACACACATACAGATATATATA [CACACA_site5974]”: 10.2; for “TATATAGTAATATATACACACACTTGTCTTGTAAAA [CACACA_site990]”: 9.56.
Under “TTAATCCACAGACACACACACACAAAATAAAATACA [CACACA_site244]” stands 10.2.
“ACCTATTTCAAACACACACACACACTAACAAACATA [CACACA_site8233]”: the “gcPBM binding intensity (ln)” value worked out at 10.3.
Turning to “TACAAACAGACATATACACACAAAAAAAAAATAAAA [CACACA_site2562]”, the “gcPBM binding intensity (ln)” value came to 9.91.
As to “TATATTGATGATGATAGTACGTATGATTAGAAAAAA [XGTACX_site8989]”, the “gcPBM binding intensity (ln)” value came to 9.18.
The same measure for “TTATGTTCATTATATGCACACATATATATAAATGTA [CACACA_site8947]”: 9.24.
With “TTATTTTTTCAAGAATGTACTTACGAATTGTCGTAT [XGTACX_site1363]”, the “gcPBM binding intensity (ln)” value was determined as 8.78.
Under “ATTTATTAAAAGAAATGTACAGAAAATGTTTGGAAT [XGTACX_site7187]” stands 9.26.
In the case of “TAATATATATATATATGTACATATATATTATGTATA [XGTACX_site4690]”, the “gcPBM binding intensity (ln)” value is 9.07.
For the sequence “TCCTACATATAAAAATGTACCCATTGTTTTTTTTTT [XGTACX_site7205]”, the “gcPBM binding intensity (ln)” value turned out to be 9.11.
In the case of “CATTATAAGAAACACACACACATATATATATATATA [CACACA_site1051]”, the “gcPBM binding intensity (ln)” value worked out at 9.73.
Under “AACTTGTATATATACACACACACACTATCTTTTTTT [CACACA_site8601]” stands 10.2; under “TACAGATACAGATACACACACACACCGAAATAAATA [CACACA_site4865]”, 10.3; under “TATAACATATGACACACACACATACATACACAAAAA [CACACA_site6935]”, 10.2.
“TAACAAAATGTAAATAAACACACATATATATATATA [CACACA_site8352]”: the “gcPBM binding intensity (ln)” value was determined as 9.37.
Under “CATTATGATTAAATATGTACATATTATTATATAAAT [XGTACX_site2477]” stands 9.08; under “AACAGACAGAAACACACACACATATATATATATATA [CACACA_site3394]”, 9.81.
